HSP90 inh: inhibitors of HSP90 luciferase refolding in rabbit reticulocyte lysate. luciferase refolding luminescence, 3 h. inhibition, % at 5.6 µM. 290,000 compounds, 0.91% hits. AID 1789;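 active = inhibition above the screen-wide mean plus 3 SD, computed separately per campaign, cut at about 16% in these data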;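 also: inhibitors lower the luminescence because luciferase stays unfolded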
LGR2 antag: inhibitors of bursicon-induced Drosophila LGR2 receptor cAMP signaling | HEK293 LGR2, CRE-luciferase, bursicon-stimulated, 4 h | inhibition, % at 9.99 µM | 380,000 compounds, 0.35% hits;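 active = drop in luminescence signal, shown as inhibition above about 50% in the replicate tests, limit read from the data, passing the limit was not always enough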;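 also: agonist challenge used bursicon conditioned medium at about half maximal strength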
TWEAK-Fn14 inh: inhibitors of TWEAK-Fn14 interaction signaling | inhibition, % at 10 µM | 360,000 compounds, 2% hits | TWEAK-stimulated Fn14 reporter cells, luciferase luminescence, 8 h; in the data active = inhibition above about 50%
TROY signal inh: TROY signaling inhibition. AID 1347056. 360,000 compounds, 0.98% hits. Q293 LMP1-TROYcd NF-kB luciferase reporter, 4 h. inhibition, % at 10 µM;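 active = compounds whose plate-normalised and pattern-corrected inhibition of the luciferase reporter signal at the single screening dose is 50% or more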
Numbers stand for hits; . = inactive; / = no result given. Only some compounds are listed: those with a hit (about 2.2% of all), similar ones and a draw of the others.

SMILES | HSP90 inh | LGR2 antag | TWEAK-Fn14 inh | TROY signal inh
COCC(C)NC(=O)CCS(=O)(=O)c1nc(-c2ccc(OC)cc2)cc(C(F)(F)F)n1 (stereo not drawn) | . | / | 86 | .
O=C1/C(=C/c2ccccc2O)SC(=S)N1Cc1cccnc1 | . | 83 | . | .
CCN(CC)S(=O)(=O)c1cccc(C(=O)Nc2nc3cc4c(cc3s2)OCCO4)c1 | . | . | 95 | 61
O=C(Nc1ccc(Br)c(C(F)(F)F)c1)c1ccc(C(F)(F)F)cc1 | . | . | 63.3 | .
CCCCOc1ccc(C(=O)Nc2cccc(C)n2)cc1 | . | / | . | .
CCC(=O)Oc1oc(-c2ccccc2)nc1C=Nc1ccc(C)cc1 | . | . | . | 72
COc1ccc(NC(=O)N[C@@H]2CC[C@@H](CCn3cc(-c4ccccc4F)nn3)O[C@H]2CO)cc1 | / | . | / | /
Clc1ccccc1-c1nc2ccccc2c2nc3ccccc3n12 | . | . | . | 57
O=C1C(Cl)=C(NCCN2CCCCC2)C(=O)c2ccccc21 | . | / | 92.9 | 53.6
O=C(CC1CC1)Nc1ccc2c(c1)[C@@H]1C[C@@H](CC(=O)N3CCc4ccccc4C3)O[C@@H](CO)[C@@H]1O2 | / | . | / | /
C[C@@H]1CN([C@H](C)CO)C(=O)c2cccc(NC(=O)C3CC3)c2O[C@H]1CN(C)S(=O)(=O)c1ccccc1 | / | . | / | /
CC(C)NC(=O)N(C)C[C@@H]1OCCCC[C@@H](C)Oc2ccc(NC(=O)C3CCCCC3)cc2C(=O)N([C@H](C)CO)C[C@@H]1C | / | . | / | /
O=C(CSc1c(Cl)cccc1Cl)N1CCC(c2nc3ccccc3s2)CC1 | . | / | . | 51
CCCC(Oc1ccc(Br)cc1)c1nc2c3cc(OC)c(OC)cc3nc(=S)n2[nH]1 (stereo not drawn) | . | . | . | 61.6
O=[N+]([O-])c1ccc(N2N=C(c3ccccc3)CC2c2ccccc2O)cc1 (stereo not drawn) | . | . | 81.4 | 59.9
O=C(Nc1ccccc1)c1cc2ccccc2c(=O)s1 | . | . | 57.6 | .
CCCNC(=O)N1CC2(CN(C(=O)C3CCCCC3)C2)c2c([nH]c3cc(OC)ccc23)[C@H]1CO | / | . | / | /
CC(C)C#Cc1ccc2c(c1)O[C@@H](CN(C)C(=O)c1ccncc1)[C@@H](C)CN([C@@H](C)CO)S2(=O)=O | / | . | / | /
O=C1NC(=S)S/C1=C\c1cc2ccccc2nc1N1CCCCC1 | . | . | . | 58.7
COc1ccc(CNC(=O)c2sc(=O)n(Cc3ccc(C)cc3)c2C)cc1OC | / | . | . | .
C=CC[C@@H](CC(=O)N(CCO)Cc1ccccc1)C(=O)N[C@@H](COC(=O)[C@@H](CC=C)Cc1ccc(F)cc1)Cc1c[nH]c2ccccc12 | / | . | 57 | .
Cn1c(-c2ccccc2)cc(=O)c2ccccc21 | . | . | . | .
CC(C)(C)NC(=O)c1ccc2c(c1)CCO2 | . | . | . | .
O=C(Nc1ccc2nccnc2c1)Nc1ccccc1Cl | . | . | . | .
COC(=O)[C@H]1[C@H](CO)[C@H]2Cn3c(ccc(-c4ccccc4)c3=O)[C@H]2N1CC1CCCCC1 | / | . | / | /
SMILES | HSP90 inh | LGR2 antag | TWEAK-Fn14 inh | TROY signal inh
CCOC(=O)c1sc(NC(=O)c2ccc(S(=O)(=O)N3CCCCCC3)cc2)nc1-c1ccccc1 | . | / | 76.8 | .
CO[C@H]1CN(C)C(=O)c2cc(NS(=O)(=O)CC(F)(F)F)ccc2OC[C@H](C)N(Cc2ccccn2)C[C@H]1C | / | . | / | /
CCCCOC(=O)c1ccc(NC(=O)c2c(OC)cccc2OC)cc1 | . | . | . | 83
Cn1c(=O)n(C)c2cc([N+](=O)[O-])c(N3CCN(S(=O)(=O)c4ccc(C(C)(C)C)cc4)CC3)cc21 | . | / | 54.1 | .
O=C(Nc1cc(Sc2nc3ccccc3s2)cc([N+](=O)[O-])c1)c1ccccc1F | . | / | . | .
C=CCn1c(C)cc(C2=NNC(=NC(C)(C)C)SC2)c1C | . | . | 83 | .
C/C(=N\NC(=S)NC1CCCCC1)c1ccc(O)cc1 | . | . | . | .
COc1ccc(-c2coc3c(C(=O)NCc4ccc(OC)c(OC)c4)cccc23)c(C)c1 | / | . | 63.2 | .
Cc1noc(C)c1NC(=O)Nc1ccc2c(c1)C(=O)N([C@@H](C)CO)C[C@@H](C)[C@@H](CN(C)S(=O)(=O)c1ccccc1)OCCCC[C@H](C)O2 | / | . | / | /
O=[N+]([O-])c1cccc(S(=O)(=O)N2CCN(c3ccccn3)CC2)c1 | . | . | 59.8 | .
CCN1C(=O)c2cccc3c(S(=O)(=O)N(C(=O)c4ccncc4)c4ccc(OC)cc4)ccc1c23 | . | . | . | .
C(=N\Nc1nc2ccccc2[nH]1)/c1cccc2nccnc12 | . | . | . | .
CC(=O)Nc1nc2ccc(NC(=O)c3ccco3)cc2s1 | . | / | . | .
COc1cccc(/C=c2\s/c(=C\C(=O)C(C)(C)C)[nH]c2=O)c1 | . | . | 56 | .
CCn1c(=NC(=O)CS(=O)(=O)c2ccc(F)cc2)sc2cccc(OC)c21 | / | . | . | .
COc1ccc2[nH]c3c(c2c1)CC(C)NC3=O (stereo not drawn) | . | . | 71 | .
Cc1ccc(C(=O)c2coc3ccc(O)cc23)cc1 | . | . | 56 | .
C[C@H](CO)N1C[C@H](C)[C@@H](CN(C)S(C)(=O)=O)Oc2cc(C#CC3CCCC3)ccc2S1(=O)=O | / | . | / | /
